Test systems include T-47D breast; BT-549 breast; MDA-MB-435 melanoma; SW-620 colon; MCF7 breast; HCT-116 colon; HCC-2998 colon; KM12 colon.
Assay in all cases: NCI-60 one-dose screen, 48 h (100 = growth as untreated, 0 = no growth, -100 = all killed)
Common to all, as to settings: 10 µM unless noted

About 83,000 compounds went through this panel and 20% of them were active in at least one assay; those are over-represented in the sample as a whole.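 Method: cells in 96-well plates; compound added at one concentration; 48 h incubation; percent growth measured; values under 10 scored active.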 A number with no mark means an inactive call. The source made the active and inactive calls.

`Clc1ccc(I)c2ccccc12`: the growth was 96.8% in the assay with T-47D breast; 94.6% in the assay on BT-549 breast; 108% in the assay with MDA-MB-435 melanoma; 107% in the assay on SW-620 colon; 95.8% with MCF7 breast; 97.4% in the assay on HCT-116 colon. Besides, the values for the growth in the assay with HCC-2998 colon and with KM12 colon were 107% and 110%, respectively.

On to `c1ccc(-c2cn3ccnc3c(-c3ccc4ncn(C5CCCCC5)c4c3)n2)cc1`, for which the growth in the assay on T-47D breast was -11.1% (active); in the assay with BT-549 breast, 42.9%; in the assay with MDA-MB-435 melanoma it was 71.3%; with SW-620 colon it was 90.9%; in the assay on MCF7 breast, 62%; in the assay on HCT-116 colon, 40.5%. The growth was 103% with HCC-2998 colon and 51% with KM12 colon.

Regarding `CC1=NN(c2cccc(Cl)c2)C(=O)/C1=C\c1cn(-c2nc(N3CCOCC3)nc(N3CCOCC3)n2)c2ccccc12`, the growth in the assay on T-47D breast is 99.8%; in the assay with BT-549 breast, 103%; in the assay with MDA-MB-435 melanoma it was 100%; in the assay with SW-620 colon, 110%; with MCF7 breast it was 98.9%; in the assay with HCT-116 colon, 94.9%. Also, the growth is 104% with HCC-2998 colon and 107% in the assay on KM12 colon.

Take `CCCCCCCCCCCCCCCC[n+]1cccc(C#N)c1`: the growth in the assay on T-47D breast was 49.2%; in the assay with BT-549 breast, 90.3%; in the assay on MDA-MB-435 melanoma, 73.3%; in the assay on SW-620 colon, 35.6%; in the assay on MCF7 breast it was 38.5%; in the assay with HCT-116 colon, 24%. For the same molecule, the figures for the growth in the assay on HCC-2998 colon and with KM12 colon were 65.2% and 44.4%, respectively.

Take `NC(=O)CC(NC(=O)COc1ccc(Cl)cc1Cl)C(=O)O` (stereo unspecified): the growth in the assay with T-47D breast is 109%; in the assay with BT-549 breast, 108%; in the assay on MDA-MB-435 melanoma, 107%; in the assay with SW-620 colon, 105%; with MCF7 breast, 102%; in the assay with HCT-116 colon it was 101%. Further, the growth was 109% in the assay with HCC-2998 colon and 104% with KM12 colon.

On to `Cc1ccc(C(=O)C(Br)C(Br)c2ccccc2)cc1` (stereo unspecified), for which the growth was 71.5% with T-47D breast; 104% in the assay with BT-549 breast; 99.8% with MDA-MB-435 melanoma; 27.8% in the assay with SW-620 colon; 25.7% in the assay with MCF7 breast; -65.7% (active) with HCT-116 colon. The growth in the assay with HCC-2998 colon is 116%; in the assay on KM12 colon, 99.1%.

In the case of `CCOC(=O)C1=C(c2ccccc2)NC(=O)NC1CN1C(=O)c2ccccc2C1=O` (stereo unspecified), the growth in the assay with T-47D breast is 99%; in the assay with BT-549 breast, 129%; with MDA-MB-435 melanoma, 114%; in the assay on SW-620 colon, 107%; with MCF7 breast, 98.3%; in the assay on HCT-116 colon, 99.6%. Moreover, the growth in the assay with HCC-2998 colon is 62.9%; with KM12 colon, 113%.

Turning to `NC(N)=Nc1ccc(/C=C2\C=Cc3ccccc32)cc1`, the growth is 50.6% with T-47D breast; 81.5% with BT-549 breast; 21.6% with MDA-MB-435 melanoma; 33.5% with SW-620 colon; 25% in the assay with MCF7 breast; 47.5% in the assay on HCT-116 colon. The growth in the assay on HCC-2998 colon was 62.6%; in the assay on KM12 colon, 15.2%.

For the molecule `C=CCNC(=S)NNc1ccc([N+](=O)[O-])cn1`, the growth in the assay with T-47D breast was 113%; in the assay on BT-549 breast, 100%; in the assay on MDA-MB-435 melanoma, 95.7%; in the assay on SW-620 colon, 92%; in the assay with MCF7 breast, 88.4%; with HCT-116 colon, 97.6%. In addition, the results for the growth in the assay on HCC-2998 colon and with KM12 colon were 96.3% and 99.4%, respectively.

Consider `Nc1cc2c(cc1Br)[nH]c(=O)c1ccccc12`, for which the growth in the assay on T-47D breast was 29.6%; in the assay on BT-549 breast, 65.1%; in the assay on MDA-MB-435 melanoma it was -42.6% (active); with SW-620 colon, 61%; in the assay on MCF7 breast, 15.9%; in the assay on HCT-116 colon, 19.2%. Further, the growth in the assay on HCC-2998 colon was 68%; with KM12 colon it was 26.2%.

As to `O=C1CCNC1`, the growth in the assay on T-47D breast was 107%; in the assay on BT-549 breast, 105%; with MDA-MB-435 melanoma, 104%; in the assay on SW-620 colon it was 103%; with MCF7 breast it was 103%; in the assay with HCT-116 colon it was 105%. Also, the growth in the assay on HCC-2998 colon is 118%; with KM12 colon, 111%.

Turning to `COC(=O)C(C(=O)OC)C(Br)C(Br)C(Br)c1ccccc1` (stereo unspecified), the growth in the assay on T-47D breast was -32.9% (active); in the assay with BT-549 breast, 108%; in the assay with MDA-MB-435 melanoma, 91.2%; with SW-620 colon, 18.6%; in the assay on MCF7 breast, 8.14% (active); in the assay on HCT-116 colon it was 16.5%. In addition, the figures for the growth in the assay with HCC-2998 colon and with KM12 colon were 110% and 101%, respectively.

Consider `CSCc1ncc(-c2ccc(C(F)(F)F)cc2)c(NC2CCCCCC2)n1`, for which the growth with T-47D breast was 53.5% [25 µM]; in the assay on BT-549 breast it was 82.1% [25 µM]; in the assay with MDA-MB-435 melanoma, 78.7% [25 µM]; in the assay with SW-620 colon, 53.1% [25 µM]; with MCF7 breast, 68% [25 µM]; in the assay on HCT-116 colon, 38.1% [25 µM]. Also, the results for the growth with HCC-2998 colon and in the assay with KM12 colon were 89.9% [25 µM] and 52.1% [25 µM], respectively.

`S=C(N/N=C/c1cc(Cl)cc(Cl)c1)NC12CC3CC(CC(C3)C1)C2`: the growth with T-47D breast is -8.35% (active); with BT-549 breast, 98%; with MDA-MB-435 melanoma, 78.4%; in the assay with SW-620 colon, 73.8%; in the assay on MCF7 breast, 82.5%; in the assay on HCT-116 colon, 69.4%. Moreover, the figures for the growth in the assay on HCC-2998 colon and in the assay on KM12 colon were 115% and 105%, respectively.

`O=S(=O)(O)c1ccc2c(c1)Sc1cc(S(=O)(=O)O)ccc1O2`: the growth with T-47D breast is 110%; with BT-549 breast, 127%; in the assay on MDA-MB-435 melanoma, 92.6%; in the assay with SW-620 colon, 104%; with MCF7 breast it was 106%; in the assay on HCT-116 colon it was 106%. For the same molecule, the growth was 102% in the assay on HCC-2998 colon and 108% in the assay with KM12 colon.

As for `COc1cc2c(cc1OC)C(Cc1cc(OC)c(OC)cc1[N+](=O)[O-])=NCC2`, the growth is 78.5% in the assay with T-47D breast; 56.6% with BT-549 breast; 90.9% in the assay with MDA-MB-435 melanoma; 82% in the assay on SW-620 colon; 94% in the assay with MCF7 breast; 62.2% in the assay on HCT-116 colon. Also, the growth in the assay with HCC-2998 colon was 89.5%; in the assay on KM12 colon, 88%.

`CC(C)OC(=O)Nn1cnc2ccccc21`: the growth in the assay with T-47D breast was 114%; in the assay with BT-549 breast it was 116%; in the assay on MDA-MB-435 melanoma, 110%; with SW-620 colon, 111%; in the assay with MCF7 breast it was 120%; in the assay with HCT-116 colon it was 87.4%. The growth was 105% in the assay with HCC-2998 colon and 114% with KM12 colon.
